# Test results published in the supplement of paper PMC10042075.
# Values joined by “and” are separate entries in the source; they are usually repeats but may differ in a detail not shown here. Equal values may be shown once. Where a name gives a salt, the structure may show the parent alone. ± gives the standard deviation of the averaged measurements.
# Tested on: LASCPC-01
# Assay: cell viability relative to DMSO control (fraction); higher = less growth inhibition (more viable cells)
# Conditions: 2 µM; 72 h
# Method: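 High-throughput single-dose screen in the LASCPC-01 NEPC cell line in 384-well plates. Cells were treated with each compound at 2 µM for 72 h, and viability was read by CellTiter-Glo luminescence. Values are normalised to the DMSO control (compound/DMSO) from three replicates; only the 5-HT-related subset of the 7315-compound library is given.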
row,SMILES,cell viability
1,CNCC[C@@H](Oc1ccccc1C)c1ccccc1 [Atomoxetine HCl],1.02
2,N[C@@H](Cc1c[nH]c2ccc(O)cc12)C(=O)O [5-Hydroxy-L-tryptophan],1.04
3,Cc1nccn1CC1CCc2c(c3ccccc3n2C)C1=O (stereo not given) [Ondansetron hydrochloride],1.12
4,CN1CCN(c2nc3cc(C(F)(F)F)ccc3n3cccc23)CC1,0.521
5,CN1CCN(C2=Nc3cc(Cl)ccc3Nc3ccccc32)CC1 [Clozapine],1.24
6,O=C1NCCN1CCN1CCC(c2cn(-c3ccc(F)cc3)c3ccc(Cl)cc23)CC1 [Sertindole],0.499
7,COc1cc2c(cc1OC)[C@@H]1Cc3ccc(OC)c(OC)c3CN1CC2 [Rotundine],1.05
8,COc1cc(N)c(Cl)cc1C(=O)OCCN1CCCCC1,0.718
9,O=c1ccc2ccc(OCCCCN3CCN(c4cccc5sccc45)CC3)cc2[nH]1 [Brexpiprazole],1.01
10,COc1cc(/C=C/C(=O)NCCn2c(C(F)(F)F)cc3ccccc32)cc(OC)c1OC,0.968
11,Cc1[nH]cnc1CN1CCc2c(c3ccccc3n2C)C1=O [Alosetron hydrochloride],1.11
12,O=C(O[C@@H]1C[C@@H]2C[C@H]3C[C@H](C1)N2CC3=O)c1c[nH]c2ccccc12 [Dolasetron],1.15
13,COc1ccccc1N1CCN(CCN(C(=O)c2ccc(F)cc2)c2ccccn2)CC1 [p-MPPF dihydrochloride],0.362
14,CCN1CCN(c2cc(-c3ccc(F)cc3)c3c(n2)CCCCCC3)CC1 [Blonanserin],0.776
15,NC(N)=NC(N)=Nc1ccccc1 [1-Phenylbiguanide],0.991
16,CN(C)[C@@H]1CCc2[nH]c3ccc(NC(=O)c4ccc(F)cc4)cc3c2C1,0.693
17,COc1ccc(NS(=O)(=O)c2sc3ccc(Cl)cc3c2C)cc1N1CCNCC1,1.09 and 0.772
18,CN(C)CCc1c[nH]c2ccc(CS(=O)(=O)N3CCCC3)cc12 [Almotriptan Malate],0.818
19,COC(=O)[C@H]1[C@H]2C[C@@H]3c4[nH]c5cc(OC)ccc5c4CCN3C[C@H]2C[C@@H](OC(=O)c2cc(OC)c(OC)c(OC)c2)[C@@H]1OC [Reserpine],0.918
20,Cc1cc2c(cc1Cl)N(C(=O)Nc1cccc3ncccc13)CC2,0.693

row,SMILES,cell viability
1,Fc1ccc([C@@H]2CCNC[C@H]2COc2ccc3c(c2)OCO3)cc1 [Paroxetine hydrochloride hemihydrate (MW = 374.83)],1.09
2,Cc1nc2n(c(=O)c1CCN1CCC(c3noc4cc(F)ccc34)CC1)CCCC2 [Risperidone],0.99
3,CN1CC2c3ccccc3Oc3ccc(Cl)cc3C2C1 (stereo not given) [Asenapine Maleate],1.1
4,CN(C)C/C=C(/c1ccc(Br)cc1)c1cccnc1 [Zimelidine dihydrochloride],1.01
5,CCCCCNC(=N)N/N=C/c1c[nH]c2ccc(OC)cc12 [Tegaserod maleate],0.531
6,Cc1nc2ccccn2c(=O)c1CCN1CCC(C(=O)c2ccc(F)cc2)CC1 [Pirenperone],0.645
7,CC(=O)c1ccc2c(c1)N(CCCN1CCC(CCO)CC1)c1ccccc1S2 [Piperacetazine],0.764
8,O=C(c1ccc(F)cc1)C1CCN(CCn2c(=O)[nH]c3ccccc3c2=O)CC1 [Ketanserin],0.968
9,Cn1cc(C(=O)[C@@H]2CCc3[nH]cnc3C2)c2ccccc21 [Ramosetron],1.08
10,O=C(c1ccc(F)cc1)C1CCN(CCn2c(=O)[nH]c3ccccc3c2=O)CC1 [Ketanserin tartrate],0.737
11,COc1ccccc1N1CCN(CCCNc2cc(=O)n(C)c(=O)n2C)CC1 [Urapidil],1.18
12,CNCCC(Oc1ccc(C(F)(F)F)cc1)c1ccccc1 (stereo not given) [Fluoxetine],0.892 ± 0.41
13,CNS(=O)(=O)Cc1ccc2[nH]cc(CCN(C)C)c2c1 [Sumatriptan Succinate],0.971
14,O=C1[C@@H]2[C@H]3CC[C@H](C3)[C@@H]2C(=O)N1CCCCN1CCN(c2ncccn2)CC1 [Tandospirone citrate],0.477
15,Fc1ccc2c(CCNCc3cccc(OCC(F)(F)C(F)F)c3)c[nH]c2c1 [idalopirdine],0.923
16,O=C(O)Cc1c[nH]c2ccc(O)cc12 [5-Hydroxyindolacetic acid],0.928
17,COc1ccc(NC(=O)c2ccc(-c3ccc(-c4noc(C)n4)cc3C)cc2)cc1N1CCN(C)CC1,0.512
18,Cn1ccc2cc(NC(=O)Nc3cccnc3)ccc21,1.03
19,Cc1nccn1CC1CCc2c(c3ccccc3n2C)C1=O (stereo not given) [Ondansetron HCl],1.03
20,O=C1[C@@H]2[C@H]3CC[C@H](C3)[C@@H]2C(=O)N1C[C@@H]1CCCC[C@H]1CN1CCN(c2nsc3ccccc23)CC1 [Lurasidone hydrochloride],0.876
